Source: PubChem BioAssay (EPA / NIEHS)
Inconclusive results are not listed. Active and inactive are the calls of the source. Rule for the calls: active = hit-call score of the fitted dose curve at least 0.9, where 1 is the maximum; inconclusive = response in the unintended direction; inactive = score below 0.9.

Experiments:
[1] = molecular target: human Protein Tyrosine Phosphatase Receptor Type M (PTPRM), PTPRM (gene 5797) (UniProt P28827); experiment: NVS_ENZ_hPTPRM: NovaScreen (NVS) Enzymatic Assay for human Protein Tyrosine Phosphatase Receptor Type M (PTPRM) (AID 2283215)
Procedure, shortened: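 Cell-free recombinant PTPRM with fluorogenic substrate; product separated from substrate by electrophoretic mobility shift and read by fluorescence, 1.33 h after dosing. Primary screen single concentration (25 uM) in duplicate; actives retested in concentration series; loss of signal versus DMSO.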

[2] = molecular target: human Sirtuin 2 (SIRT2), SIRT2 (gene 22933) (UniProt Q8IXJ6); experiment: NVS_ENZ_hSIRT2: NovaScreen (NVS) Enzymatic Assay for human Sirtuin 2 (SIRT2) (AID 2283217)
Procedure, shortened: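 Cell-free recombinant human SIRT2, fluorescent substrate with product separated by electrophoretic mobility shift, 1 hr. Screened in duplicate at 25 uM; hits rerun singly in concentration-response up to 50 uM, relative to DMSO.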

[3] = molecular target: human Sirtuin 1 (SIRT1), SIRT1 (gene 23411) (UniProt Q96EB6); experiment: NVS_ENZ_hSIRT1: NovaScreen (NVS) Enzymatic Assay for human Sirtuin 1 (SIRT1) (AID 2283219)
Procedure, shortened: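 Cell-free recombinant SIRT1 with a fluorescent substrate; substrate and product separated by electrophoretic mobility shift and read by fluorescence intensity, 1 h after dosing. Primary screen at 25 uM in duplicate; hits re-run in concentration-response up to 50 uM, relative to DMSO.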

[4] = molecular target: human Sirtuin 3 (SIRT3), SIRT3 (gene 23410) (UniProt Q9NTG7); experiment: NVS_ENZ_hSIRT3: NovaScreen (NVS) Enzymatic Assay for human Sirtuin 3 (SIRT3) (AID 2283222)
Procedure, shortened: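 Cell-free enzyme assay with recombinant protein and fluorescent substrate, product separated by electrophoretic mobility shift; read 1 hour after dosing. Screened in duplicate at 25 uM, then singleton concentration-response up to 50 uM; loss of signal versus DMSO.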

[5] = molecular target: human SRC Proto-Oncogene, Non-receptor Tyrosine Kinase (SRC), SRC (gene 6714) (UniProt P12931); experiment: NVS_ENZ_hSRC: NovaScreen (NVS) Enzymatic Assay for human SRC Proto-Oncogene, Non-receptor Tyrosine Kinase (SRC) (AID 2283223)
Procedure, shortened: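 Cell-free kinase activity assay with fluorescent substrate, product separated by electrophoretic mobility shift, read 1 h after dosing. Duplicate single point at 25 uM, then concentration-response up to 50 uM; loss of signal versus DMSO.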

[6] = molecular target: human Tyrosine Protein Kinase Receptor Tie-2 (Tie2), TEK (gene 7010) (UniProt Q02763); experiment: NVS_ENZ_hTie2: NovaScreen (NVS) Enzymatic Assay for human Tyrosine Protein Kinase Receptor Tie-2 (Tie2) (AID 2283225)
Procedure, shortened: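 Recombinant human Tie2 kinase activity was read cell-free by fluorescence with electrophoretic mobility shift, 1 hour after dosing. The screen used 25 uM in duplicate, then concentration-response up to 50 uM. Signal loss was scored against DMSO.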

[7] = molecular target: human Vascular Endothelial Growth Factor Receptor 2 (VEGFR2), KDR (gene 3791) (UniProt P35968); experiment: NVS_ENZ_hVEGFR2: NovaScreen (NVS) Enzymatic Assay for human Vascular Endothelial Growth Factor Receptor 2 (VEGFR2) (AID 2283230)
Procedure, shortened: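 Cell-free recombinant VEGFR2 kinase, fluorescent substrate with electrophoretic mobility-shift separation; read 1 h after dosing. Screened at 25 uM in duplicate, hits to concentration-response up to 50 uM; loss-of-signal versus DMSO.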

[8] = molecular target: sheep Cyclooxygenase-2 (Cox2), PTGS2 (gene 443460) (UniProt P79208); experiment: NVS_ENZ_oCOX2: NovaScreen (NVS) Enzymatic Assay for sheep Cyclooxygenase-2 (Cox2) (AID 2283231)
Procedure, shortened: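 Enzyme extracted from ovine placenta tested cell-free; activity read colorimetrically by absorbance 0.66 hour after dosing. Primary screen in duplicate at 25 uM; hits rerun as concentration series to 50 uM, loss of signal versus DMSO baseline.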

[9] = molecular target: rat Constitutive Nitric Oxide Synthase (CNOS), Nos1 (gene 24598) (UniProt P29476); experiment: NVS_ENZ_rCNOS: NovaScreen (NVS) Enzymatic Assay for rat Constitutive Nitric Oxide Synthase (CNOS) (AID 2283236)
Procedure, shortened: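 Enzyme activity in rat brain membrane preparation, read 1 h after dosing by filter-based radiometric scintillation counting. Primary screen in duplicate at 25 uM; actives (e.g., ≥30% inhibition) then run in concentration-response up to 50 uM.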

[10] = molecular target: human Rho Associated Coiled-coil Containing Protein Kinase 1 (ROCK1), ROCK1 (gene 6093) (UniProt Q13464); experiment: NVS_ENZ_hROCK1: NovaScreen (NVS) Enzymatic Assay for human Rho Associated Coiled-coil Containing Protein Kinase 1 (ROCK1) (AID 2283214)
Procedure, shortened: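 Cell-free recombinant human ROCK1 activity assay; fluorescent substrate and product separated by electrophoretic mobility shift, read 1 h after dosing. Screened in duplicate at 25 uM; loss of signal versus DMSO baseline scored as inhibition.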

[11] = molecular target: rat Acetylcholinesterase (AChE), Ache (gene 83817) (UniProt P37136); experiment: NVS_ENZ_rAChE: NovaScreen (NVS) Enzymatic Assay for rat Acetylcholinesterase (AChE) (AID 2283233)
Procedure, shortened: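 Rat brain membrane acetylcholinesterase activity measured colorimetrically 0.33 h after compound addition, loss of signal relative to DMSO. Primary screen in duplicate at 25 uM; actives re-run as concentration-response with 50 uM top concentration.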

[12] = molecular target: human Raf-1 Proto-Oncogene, serine/threonine Kinase (RAF1), RAF1 (gene 5894) (UniProt P04049); experiment: NVS_ENZ_hRAF1: NovaScreen (NVS) Enzymatic Assay for human Raf-1 Proto-Oncogene, serine/threonine Kinase (RAF1) (AID 2283216)
Procedure, shortened: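 Cell-free recombinant kinase with specific fluorescent substrate, product separated by electrophoretic mobility shift; read 1 h after dosing. Primary screen at 25 uM in duplicate; hits then run in concentration-response up to 50 uM, fitted as loss of signal versus DMSO.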

[13] = molecular target: rabbit Imidazoline 2 Central (I2C), CKB (gene 100009085) (UniProt P00567); experiment: NVS_ENZ_rabI2C: NovaScreen (NVS) Enzymatic Assay for rabbit Imidazoline 2 Central (I2C) (AID 2283228)
Procedure, shortened: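 Rabbit brain membranes, cell-free; readout by filter-based scintillation counting 1.5 hours after dosing, loss of signal vs DMSO. Initial duplicate test at 25 uM, then concentration-response with 50 uM top concentration.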

[14] = molecular target: human Protein Tyrosine Phosphatase Receptor Type F (PTPRF), PTPRF (gene 5792) (UniProt P10586); experiment: NVS_ENZ_hPTPRF: NovaScreen (NVS) Enzymatic Assay for human Protein Tyrosine Phosphatase Receptor Type F (PTPRF) (AID 2283213)
Procedure, shortened: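 Cell-free fluorescence enzyme assay with recombinant protein and substrate; product separated by electrophoretic mobility shift. Read 1 h after dosing, single 25 uM duplicate screen, then concentration-response up to 50 uM; loss of signal vs DMSO.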

[15] = molecular target: human Vascular Endothelial Growth Factor Receptor 3 (VEGFR3), FLT4 (gene 2324) (UniProt P35916); experiment: NVS_ENZ_hVEGFR3: NovaScreen (NVS) Enzymatic Assay for human Vascular Endothelial Growth Factor Receptor 3 (VEGFR3) (AID 2283229)
Procedure, shortened: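 Cell-free recombinant VEGFR3 kinase reaction with fluorescent substrate, read 1 h after dosing by electrophoretic mobility shift separation of substrate and product. Single-concentration duplicate screen at 25 uM, then concentration-response up to 50 uM; loss of activity versus DMSO.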

[16] = molecular target: rat Adenylate Cyclase, Forskolin Stimulated, Adcy5 (gene 64532) (UniProt Q04400); experiment: NVS_ENZ_rACFSKBinding: NovaScreen (NVS) Enzymatic Assay for rat Adenylate Cyclase, Forskolin Stimulated (AID 2283232)
Procedure, shortened: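 Rat forebrain membrane preparation, cell-free, read 1 h after dosing by filter-based scintillation counting. Primary screen in duplicate at 25 uM; actives (e.g. ≥30% inhibition) rerun in concentration-response up to 50 uM; fit versus DMSO.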

[17] = molecular target: human Vascular Endothelial Growth Factor Receptor 1 (VEGFR1), FLT1 (gene 2321) (UniProt P17948); experiment: NVS_ENZ_hVEGFR1: NovaScreen (NVS) Enzymatic Assay for human Vascular Endothelial Growth Factor Receptor 1 (VEGFR1) (AID 2283226)
Procedure, shortened: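 Cell-free assay of recombinant human VEGFR1 kinase with substrate, measured 1 h after dosing; fluorescence with electrophoretic mobility-shift separation of substrate and product, referenced to DMSO; primary screen at 25 uM in duplicate, actives then run in concentration series.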

rat Constitutive Nitric Oxide Synthase (CNOS), Nos1 (gene 24598), sequence (P29476 whole entry, looked up): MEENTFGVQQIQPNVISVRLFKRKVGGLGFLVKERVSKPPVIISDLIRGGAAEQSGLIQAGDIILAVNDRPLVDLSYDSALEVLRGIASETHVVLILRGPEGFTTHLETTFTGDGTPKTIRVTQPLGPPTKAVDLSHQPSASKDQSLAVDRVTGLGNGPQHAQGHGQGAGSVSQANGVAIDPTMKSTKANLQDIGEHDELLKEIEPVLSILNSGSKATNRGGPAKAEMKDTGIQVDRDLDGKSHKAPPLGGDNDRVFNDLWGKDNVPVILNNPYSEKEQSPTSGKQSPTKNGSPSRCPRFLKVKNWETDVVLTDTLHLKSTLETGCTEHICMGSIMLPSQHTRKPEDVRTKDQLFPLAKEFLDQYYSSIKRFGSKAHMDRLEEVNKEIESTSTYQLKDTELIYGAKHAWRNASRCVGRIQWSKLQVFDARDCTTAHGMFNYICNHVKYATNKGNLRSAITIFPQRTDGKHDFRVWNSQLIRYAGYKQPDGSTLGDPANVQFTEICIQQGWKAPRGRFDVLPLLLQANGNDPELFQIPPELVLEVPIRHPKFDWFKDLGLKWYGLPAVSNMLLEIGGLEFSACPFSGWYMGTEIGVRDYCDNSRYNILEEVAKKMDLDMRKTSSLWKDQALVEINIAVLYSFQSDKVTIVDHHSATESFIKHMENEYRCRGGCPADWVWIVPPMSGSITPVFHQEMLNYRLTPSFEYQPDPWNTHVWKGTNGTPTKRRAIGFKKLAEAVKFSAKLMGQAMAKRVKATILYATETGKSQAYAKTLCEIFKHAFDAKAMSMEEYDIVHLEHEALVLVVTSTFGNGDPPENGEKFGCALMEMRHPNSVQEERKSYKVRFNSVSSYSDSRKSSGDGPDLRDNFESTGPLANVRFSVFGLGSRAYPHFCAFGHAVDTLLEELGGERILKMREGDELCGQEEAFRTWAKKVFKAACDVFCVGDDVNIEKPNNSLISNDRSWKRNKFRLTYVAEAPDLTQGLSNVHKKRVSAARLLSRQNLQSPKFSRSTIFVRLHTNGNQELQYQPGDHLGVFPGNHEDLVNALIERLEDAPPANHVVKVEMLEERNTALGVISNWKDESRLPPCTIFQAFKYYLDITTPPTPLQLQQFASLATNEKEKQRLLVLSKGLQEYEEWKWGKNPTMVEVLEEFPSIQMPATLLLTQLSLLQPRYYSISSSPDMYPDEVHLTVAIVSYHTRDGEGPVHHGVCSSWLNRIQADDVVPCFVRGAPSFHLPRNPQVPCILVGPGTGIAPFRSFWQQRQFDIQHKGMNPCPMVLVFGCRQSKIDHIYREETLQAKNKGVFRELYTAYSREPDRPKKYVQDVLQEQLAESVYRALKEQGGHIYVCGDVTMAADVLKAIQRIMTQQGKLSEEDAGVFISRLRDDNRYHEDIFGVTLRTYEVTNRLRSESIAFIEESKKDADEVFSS
human Rho Associated Coiled-coil Containing Protein Kinase 1 (ROCK1), ROCK1 (gene 6093), sequence (Q13464 whole entry, looked up): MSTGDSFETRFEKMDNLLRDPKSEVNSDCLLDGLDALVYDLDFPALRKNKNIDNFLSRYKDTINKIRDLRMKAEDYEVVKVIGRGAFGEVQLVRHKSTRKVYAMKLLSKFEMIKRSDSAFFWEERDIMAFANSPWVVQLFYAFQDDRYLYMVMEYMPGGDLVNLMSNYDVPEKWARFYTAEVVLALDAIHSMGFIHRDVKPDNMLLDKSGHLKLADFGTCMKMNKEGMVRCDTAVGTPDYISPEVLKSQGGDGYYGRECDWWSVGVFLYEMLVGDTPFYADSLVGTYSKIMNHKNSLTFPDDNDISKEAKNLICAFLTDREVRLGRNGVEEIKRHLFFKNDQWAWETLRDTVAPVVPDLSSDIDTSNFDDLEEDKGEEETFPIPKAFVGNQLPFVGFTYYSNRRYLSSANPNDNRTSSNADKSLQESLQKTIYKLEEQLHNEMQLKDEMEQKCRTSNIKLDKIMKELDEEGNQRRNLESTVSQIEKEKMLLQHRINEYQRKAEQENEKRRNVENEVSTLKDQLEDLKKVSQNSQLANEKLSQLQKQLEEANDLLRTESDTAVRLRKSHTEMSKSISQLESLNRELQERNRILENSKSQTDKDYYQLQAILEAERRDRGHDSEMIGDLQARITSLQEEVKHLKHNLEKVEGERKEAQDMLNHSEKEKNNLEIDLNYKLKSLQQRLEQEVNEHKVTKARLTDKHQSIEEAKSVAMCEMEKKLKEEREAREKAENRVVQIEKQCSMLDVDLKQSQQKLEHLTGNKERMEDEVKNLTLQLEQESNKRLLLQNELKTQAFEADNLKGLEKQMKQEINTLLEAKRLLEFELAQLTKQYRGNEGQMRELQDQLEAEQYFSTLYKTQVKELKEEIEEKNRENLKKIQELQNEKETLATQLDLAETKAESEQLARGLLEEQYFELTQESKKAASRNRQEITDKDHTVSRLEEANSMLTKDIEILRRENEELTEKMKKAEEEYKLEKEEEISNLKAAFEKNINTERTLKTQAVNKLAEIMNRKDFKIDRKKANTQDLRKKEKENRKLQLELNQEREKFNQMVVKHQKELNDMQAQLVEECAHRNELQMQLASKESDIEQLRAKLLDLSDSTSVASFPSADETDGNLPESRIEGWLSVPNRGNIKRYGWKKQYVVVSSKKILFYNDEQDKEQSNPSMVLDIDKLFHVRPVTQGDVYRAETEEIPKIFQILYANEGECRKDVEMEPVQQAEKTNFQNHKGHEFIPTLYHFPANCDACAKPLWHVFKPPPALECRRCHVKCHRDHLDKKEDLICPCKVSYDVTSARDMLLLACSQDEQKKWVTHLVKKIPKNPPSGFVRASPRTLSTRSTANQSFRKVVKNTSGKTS
human Sirtuin 3 (SIRT3), SIRT3 (gene 23410), sequence (Q9NTG7 whole entry, looked up): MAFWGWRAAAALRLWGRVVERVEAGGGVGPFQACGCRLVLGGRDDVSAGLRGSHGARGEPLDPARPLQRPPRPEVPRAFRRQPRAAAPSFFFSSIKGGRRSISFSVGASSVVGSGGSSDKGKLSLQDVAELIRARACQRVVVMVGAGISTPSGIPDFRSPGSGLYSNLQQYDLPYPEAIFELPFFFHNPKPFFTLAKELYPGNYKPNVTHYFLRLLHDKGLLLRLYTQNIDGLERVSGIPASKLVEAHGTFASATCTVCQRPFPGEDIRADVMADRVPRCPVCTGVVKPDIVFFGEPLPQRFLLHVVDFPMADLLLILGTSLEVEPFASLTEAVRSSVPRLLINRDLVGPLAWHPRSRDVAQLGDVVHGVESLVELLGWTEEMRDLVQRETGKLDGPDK
human Tyrosine Protein Kinase Receptor Tie-2 (Tie2), TEK (gene 7010), sequence (Q02763 whole entry, looked up): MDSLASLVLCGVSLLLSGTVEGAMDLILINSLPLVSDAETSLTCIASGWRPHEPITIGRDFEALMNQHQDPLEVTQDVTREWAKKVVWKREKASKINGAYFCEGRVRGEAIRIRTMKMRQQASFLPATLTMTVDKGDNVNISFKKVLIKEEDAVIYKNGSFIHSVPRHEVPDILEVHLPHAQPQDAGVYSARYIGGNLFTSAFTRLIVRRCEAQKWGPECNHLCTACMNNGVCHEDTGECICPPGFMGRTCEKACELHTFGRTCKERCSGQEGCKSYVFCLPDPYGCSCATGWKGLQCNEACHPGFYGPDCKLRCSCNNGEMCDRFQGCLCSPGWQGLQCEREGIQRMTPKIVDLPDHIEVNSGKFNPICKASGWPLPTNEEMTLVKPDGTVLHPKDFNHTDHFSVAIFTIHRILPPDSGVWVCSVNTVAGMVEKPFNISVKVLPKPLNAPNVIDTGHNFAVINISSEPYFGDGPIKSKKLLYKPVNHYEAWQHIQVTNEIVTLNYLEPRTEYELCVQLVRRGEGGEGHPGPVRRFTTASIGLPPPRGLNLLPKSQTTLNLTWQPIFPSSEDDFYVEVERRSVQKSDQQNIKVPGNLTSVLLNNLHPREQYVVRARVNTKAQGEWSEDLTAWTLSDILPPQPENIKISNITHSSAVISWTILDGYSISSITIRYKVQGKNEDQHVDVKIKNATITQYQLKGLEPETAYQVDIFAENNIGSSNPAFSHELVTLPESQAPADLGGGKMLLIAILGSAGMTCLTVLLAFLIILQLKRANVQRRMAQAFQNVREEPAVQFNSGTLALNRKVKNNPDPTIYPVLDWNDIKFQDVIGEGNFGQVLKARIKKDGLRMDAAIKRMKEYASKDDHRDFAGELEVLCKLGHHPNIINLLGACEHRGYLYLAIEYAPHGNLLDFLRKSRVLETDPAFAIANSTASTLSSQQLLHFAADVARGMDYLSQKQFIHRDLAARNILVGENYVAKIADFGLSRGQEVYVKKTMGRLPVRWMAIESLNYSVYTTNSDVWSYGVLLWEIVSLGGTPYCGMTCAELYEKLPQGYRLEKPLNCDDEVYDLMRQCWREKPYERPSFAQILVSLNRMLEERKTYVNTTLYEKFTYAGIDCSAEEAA
rat Acetylcholinesterase (AChE), Ache (gene 83817), sequence (P37136 whole entry, looked up): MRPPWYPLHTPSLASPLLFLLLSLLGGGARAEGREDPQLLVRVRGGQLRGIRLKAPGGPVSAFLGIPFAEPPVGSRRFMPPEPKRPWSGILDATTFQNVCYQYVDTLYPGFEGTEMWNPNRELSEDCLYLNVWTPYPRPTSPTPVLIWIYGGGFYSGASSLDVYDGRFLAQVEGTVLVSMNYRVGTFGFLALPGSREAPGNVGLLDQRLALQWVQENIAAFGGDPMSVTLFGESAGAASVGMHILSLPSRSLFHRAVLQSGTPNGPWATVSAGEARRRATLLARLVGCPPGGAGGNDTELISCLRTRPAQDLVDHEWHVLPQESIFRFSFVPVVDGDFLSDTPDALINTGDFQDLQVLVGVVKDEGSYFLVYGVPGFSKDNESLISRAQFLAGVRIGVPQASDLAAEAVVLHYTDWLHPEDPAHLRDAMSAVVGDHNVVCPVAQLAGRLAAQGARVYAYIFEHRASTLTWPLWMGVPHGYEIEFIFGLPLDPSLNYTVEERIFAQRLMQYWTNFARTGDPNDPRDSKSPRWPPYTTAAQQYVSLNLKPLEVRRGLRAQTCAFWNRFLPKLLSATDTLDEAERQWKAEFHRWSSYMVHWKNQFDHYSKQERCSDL

**Q.** Which AC50 [1] does the source give for `CC[C@H](C)[C@H]1O[C@]2(C=C[C@@H]1C)C[C@@H]1C[C@@H](C/C=C(\C)[C@@H](O[C@H]3C[C@H](OC)[C@@H](O[C@H]4C[C@H](OC)[C@@H](NC)[C@H](C)O4)[C@H](C)O3)[C@@H](C)/C=C/C=C3\CO[C@@H]4[C@H](O)C(C)=C[C@@H](C(=O)O1)[C@]34O)O2` here?
**A.** Its AC50 is 9.67 µM (active).

**Q.** And the AC50 [2]?
**A.** The AC50 was 25 µM (active).

**Q.** What about the outcome [3] of the same compound?
**A.** Its outcome is “inactive”.

**Q.** What about the AC50 [4] of the same compound?
**A.** The AC50 was 1.25 µM (active).

**Q.** And the AC50 [5]?
**A.** Its AC50 is 34 µM (active).

**Q.** What about the outcome [6] of the same compound?
**A.** Its outcome is “inactive”.

**Q.** What about the outcome [7] of the same compound?
**A.** Its outcome is “inactive”.

**Q.** And the AC50 [8]?
**A.** Its AC50 is 0.0396 µM (active).

**Q.** For `COP(=O)(NC(C)=O)SC` (stereo not drawn), which outcome [9] is on record?
**A.** Its outcome is “inactive”.

**Q.** With `CCCCOC(=O)c1ccccc1C(=O)O` as the compound, how does the outcome [6] read?
**A.** Its outcome is “inactive”.

**Q.** With `CCCCN(CC)c1c([N+](=O)[O-])cc(C(F)(F)F)cc1[N+](=O)[O-]` as the compound, how does the outcome [9] read?
**A.** Its outcome is “inactive”.

**Q.** Which outcome [10] does the source give for `CNC(=O)ON=C(SC)C(=O)N(C)C` here?
**A.** The outcome was “inactive”.

**Q.** What about the AC50 [11] of the same compound?
**A.** Its AC50 is 3.26 µM (active).

**Q.** How did the outcome [12] turn out when `CN(C)C(=O)Nc1cccc(C(F)(F)F)c1` was run?
**A.** Its outcome is “inactive”.

**Q.** Which outcome [13] does the source give for `C#CC(C)(C)NC(=O)c1cc(Cl)cc(Cl)c1` here?
**A.** The outcome was “inactive”.

**Q.** `CC1(C(=O)Nc2ccc(O)c(Cl)c2Cl)CCCCC1` was tested. Which outcome [10] did it give?
**A.** Its outcome is “inactive”.

**Q.** And the outcome [1]?
**A.** Its outcome is “inactive”.

**Q.** How did the outcome [10] turn out when `CCC(=O)Nc1ccc(Cl)c(Cl)c1` was run?
**A.** The outcome was “inactive”.

**Q.** And the AC50 [13]?
**A.** The AC50 was 15.7 µM (active).

**Q.** For `CC(=NC#N)N(C)Cc1ccc(Cl)nc1`, which outcome [14] is on record?
**A.** The outcome was “inactive”.

**Q.** And the outcome [11]?
**A.** Its outcome is “inactive”.

**Q.** For `COP(=O)(OC)SCn1c(=O)oc2cc(Cl)cnc21`, which AC50 [11] is on record?
**A.** The AC50 was 2.11 µM (active).

**Q.** `CNC(=O)Oc1cccc2c1OC(C)(C)O2` was tested. Which AC50 [11] did it give?
**A.** The AC50 was 0.797 µM (active).

**Q.** `CC(C1CC1)C(O)(Cn1cncn1)c1ccc(Cl)cc1` (stereo not drawn) was tested. Which outcome [5] did it give?
**A.** The outcome was “inactive”.

**Q.** With `CCC(=NOC/C=C/Cl)C1=C(O)CC(C2CCOCC2)CC1=O` (stereo not drawn) as the compound, how does the outcome [15] read?
**A.** Its outcome is “inactive”.

**Q.** How did the outcome [12] turn out when `CCCOCC(=Nc1ccc(Cl)cc1C(F)(F)F)n1ccnc1` was run?
**A.** The outcome was “inactive”.

**Q.** What does the source list for `CCOP(=S)(OCC)OC(Cl)C(Cl)(Cl)Cl` (stereo not drawn)?
**A.** outcome [16]: inactive; AC50 [11]: 4.06 µM (active)

**Q.** With `CCOP(=S)(OCC)SCCSCC` as the compound, how does the outcome [17] read?
**A.** Its outcome is “inactive”.

**Q.** `C[Si](Cn1cncn1)(c1ccc(F)cc1)c1ccc(F)cc1` was tested. Which outcome [4] did it give?
**A.** The outcome was “inactive”.

**Q.** What does the source list for `FC(F)C(F)(F)OCC(Cn1cncn1)c1ccc(Cl)cc1Cl` (stereo not drawn)?
**A.** AC50 [2]: 14.6 µM (active); AC50 [4]: 25 µM (active); AC50 [8]: 0.67 µM (active)

**Q.** With `CCCCSP(=O)(SCCCC)SCCCC` as the compound, how does the outcome [14] read?
**A.** Its outcome is “inactive”.

**Q.** And the AC50 [9]?
**A.** The AC50 was 6.6 µM (active).

**Q.** What does the source list for `O=[N+]([O-])c1cc(C(F)(F)F)c(Cl)c([N+](=O)[O-])c1Nc1ncc(C(F)(F)F)cc1Cl`?
**A.** outcome [1]: inactive; outcome [6]: inactive; outcome [11]: inactive

**Q.** With `CCNc1nc(Cl)nc(NC(C)(C)C#N)n1` as the compound, how does the outcome [5] read?
**A.** The outcome was “inactive”.

**Q.** `C=C(C)[C@H]1Cc2c(ccc3c2O[C@@H]2COc4cc(OC)c(OC)cc4[C@@H]2C3=O)O1` was tested. Which outcome [6] did it give?
**A.** The outcome was “inactive”.

**Q.** With `CNC(=O)ON=C(C)SC` as the compound, how does the AC50 [11] read?
**A.** Its AC50 is 3.86 µM (active).

**Q.** `CCOC(=O)CC(SP(=O)(OC)OC)C(=O)OCC` (stereo not drawn) was tested. Which AC50 [11] did it give?
**A.** Its AC50 is 0.917 µM (active).

**Q.** How did the outcome [16] turn out when `Cc1ccn2nc(S(=O)(=O)Nc3c(F)cccc3F)nc2n1` was run?
**A.** The outcome was “inactive”.
